# The supplement of paper PMC11732987, “Enantioselective OTUD7B fragment discovery through chemoproteomics screening and high-throughput optimisation” (Communications Chemistry, 2025)
# Unmarked numbers belong to inactive results.
# Tests used:
# Assay in all cases: log2 ratio of Biotin-Ahx-Ub-VS probe labelling (fragment/DMSO); higher = less target engagement (more negative = stronger competition), active = hit call of the paper (q ≤ 0.05, log2 ratio ≤ -1)
# Conditions in all cases: compound concentration: 200 uM; treatment time: 3 h
# USP19 = target: T1, USP19 (UniProt O94966)
# T1 sequence (whole entry): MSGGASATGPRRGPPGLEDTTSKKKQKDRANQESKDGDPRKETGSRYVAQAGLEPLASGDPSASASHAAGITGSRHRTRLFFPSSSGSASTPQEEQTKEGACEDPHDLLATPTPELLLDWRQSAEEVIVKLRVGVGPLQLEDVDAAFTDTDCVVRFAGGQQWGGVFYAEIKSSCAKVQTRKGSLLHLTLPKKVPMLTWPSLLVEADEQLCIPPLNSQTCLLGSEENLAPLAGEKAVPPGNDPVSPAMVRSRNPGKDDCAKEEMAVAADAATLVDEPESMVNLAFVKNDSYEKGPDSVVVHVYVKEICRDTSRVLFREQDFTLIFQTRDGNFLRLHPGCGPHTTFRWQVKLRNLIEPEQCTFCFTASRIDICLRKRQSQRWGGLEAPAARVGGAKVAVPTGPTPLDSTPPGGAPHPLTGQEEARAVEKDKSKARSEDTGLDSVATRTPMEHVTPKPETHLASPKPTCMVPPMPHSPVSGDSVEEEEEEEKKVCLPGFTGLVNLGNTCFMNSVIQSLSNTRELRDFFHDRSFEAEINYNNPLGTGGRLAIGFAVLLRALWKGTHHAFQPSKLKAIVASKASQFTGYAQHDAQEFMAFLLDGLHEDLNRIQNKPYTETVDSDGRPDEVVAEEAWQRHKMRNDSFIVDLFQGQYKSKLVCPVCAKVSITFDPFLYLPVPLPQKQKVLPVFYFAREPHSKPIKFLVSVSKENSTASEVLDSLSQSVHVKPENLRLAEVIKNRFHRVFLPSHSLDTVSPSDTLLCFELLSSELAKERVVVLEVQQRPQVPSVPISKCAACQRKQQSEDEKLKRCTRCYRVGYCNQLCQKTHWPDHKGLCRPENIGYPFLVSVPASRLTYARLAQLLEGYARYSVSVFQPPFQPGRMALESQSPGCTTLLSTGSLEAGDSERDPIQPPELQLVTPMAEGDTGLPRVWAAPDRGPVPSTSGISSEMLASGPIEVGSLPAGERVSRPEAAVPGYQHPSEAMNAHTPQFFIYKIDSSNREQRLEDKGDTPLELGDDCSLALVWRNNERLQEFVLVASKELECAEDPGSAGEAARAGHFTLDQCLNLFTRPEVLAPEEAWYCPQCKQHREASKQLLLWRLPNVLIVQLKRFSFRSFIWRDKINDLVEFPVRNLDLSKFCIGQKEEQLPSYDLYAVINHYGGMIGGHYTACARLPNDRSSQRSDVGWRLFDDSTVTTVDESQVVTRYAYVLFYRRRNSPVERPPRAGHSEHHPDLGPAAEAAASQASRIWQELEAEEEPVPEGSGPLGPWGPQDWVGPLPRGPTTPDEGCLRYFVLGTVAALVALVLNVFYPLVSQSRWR
# Summary of the method: (§1)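 Each value is an average log2 ratio of fragment to vehicle, tested by unpaired t-test. The underlying Spectronaut label-free quantities were global-median-normalised, and only proteins with ≥2 unique peptides were included. Triplicate HEK293T lysate samples (495 µg) were exposed to fragment at 200 µM or vehicle for 3 h, then to Biotin-Ahx-Ub-VS at 0.5 µM final for 1 h, before NeutrAvidin enrichment of labelled DUBs, LysC and trypsin digestion, and diaPASEF LC-MS/MS.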
# USP24 = USP24 (UniProt Q9UPU5)
# USP24, sequence (Q9UPU5 whole entry): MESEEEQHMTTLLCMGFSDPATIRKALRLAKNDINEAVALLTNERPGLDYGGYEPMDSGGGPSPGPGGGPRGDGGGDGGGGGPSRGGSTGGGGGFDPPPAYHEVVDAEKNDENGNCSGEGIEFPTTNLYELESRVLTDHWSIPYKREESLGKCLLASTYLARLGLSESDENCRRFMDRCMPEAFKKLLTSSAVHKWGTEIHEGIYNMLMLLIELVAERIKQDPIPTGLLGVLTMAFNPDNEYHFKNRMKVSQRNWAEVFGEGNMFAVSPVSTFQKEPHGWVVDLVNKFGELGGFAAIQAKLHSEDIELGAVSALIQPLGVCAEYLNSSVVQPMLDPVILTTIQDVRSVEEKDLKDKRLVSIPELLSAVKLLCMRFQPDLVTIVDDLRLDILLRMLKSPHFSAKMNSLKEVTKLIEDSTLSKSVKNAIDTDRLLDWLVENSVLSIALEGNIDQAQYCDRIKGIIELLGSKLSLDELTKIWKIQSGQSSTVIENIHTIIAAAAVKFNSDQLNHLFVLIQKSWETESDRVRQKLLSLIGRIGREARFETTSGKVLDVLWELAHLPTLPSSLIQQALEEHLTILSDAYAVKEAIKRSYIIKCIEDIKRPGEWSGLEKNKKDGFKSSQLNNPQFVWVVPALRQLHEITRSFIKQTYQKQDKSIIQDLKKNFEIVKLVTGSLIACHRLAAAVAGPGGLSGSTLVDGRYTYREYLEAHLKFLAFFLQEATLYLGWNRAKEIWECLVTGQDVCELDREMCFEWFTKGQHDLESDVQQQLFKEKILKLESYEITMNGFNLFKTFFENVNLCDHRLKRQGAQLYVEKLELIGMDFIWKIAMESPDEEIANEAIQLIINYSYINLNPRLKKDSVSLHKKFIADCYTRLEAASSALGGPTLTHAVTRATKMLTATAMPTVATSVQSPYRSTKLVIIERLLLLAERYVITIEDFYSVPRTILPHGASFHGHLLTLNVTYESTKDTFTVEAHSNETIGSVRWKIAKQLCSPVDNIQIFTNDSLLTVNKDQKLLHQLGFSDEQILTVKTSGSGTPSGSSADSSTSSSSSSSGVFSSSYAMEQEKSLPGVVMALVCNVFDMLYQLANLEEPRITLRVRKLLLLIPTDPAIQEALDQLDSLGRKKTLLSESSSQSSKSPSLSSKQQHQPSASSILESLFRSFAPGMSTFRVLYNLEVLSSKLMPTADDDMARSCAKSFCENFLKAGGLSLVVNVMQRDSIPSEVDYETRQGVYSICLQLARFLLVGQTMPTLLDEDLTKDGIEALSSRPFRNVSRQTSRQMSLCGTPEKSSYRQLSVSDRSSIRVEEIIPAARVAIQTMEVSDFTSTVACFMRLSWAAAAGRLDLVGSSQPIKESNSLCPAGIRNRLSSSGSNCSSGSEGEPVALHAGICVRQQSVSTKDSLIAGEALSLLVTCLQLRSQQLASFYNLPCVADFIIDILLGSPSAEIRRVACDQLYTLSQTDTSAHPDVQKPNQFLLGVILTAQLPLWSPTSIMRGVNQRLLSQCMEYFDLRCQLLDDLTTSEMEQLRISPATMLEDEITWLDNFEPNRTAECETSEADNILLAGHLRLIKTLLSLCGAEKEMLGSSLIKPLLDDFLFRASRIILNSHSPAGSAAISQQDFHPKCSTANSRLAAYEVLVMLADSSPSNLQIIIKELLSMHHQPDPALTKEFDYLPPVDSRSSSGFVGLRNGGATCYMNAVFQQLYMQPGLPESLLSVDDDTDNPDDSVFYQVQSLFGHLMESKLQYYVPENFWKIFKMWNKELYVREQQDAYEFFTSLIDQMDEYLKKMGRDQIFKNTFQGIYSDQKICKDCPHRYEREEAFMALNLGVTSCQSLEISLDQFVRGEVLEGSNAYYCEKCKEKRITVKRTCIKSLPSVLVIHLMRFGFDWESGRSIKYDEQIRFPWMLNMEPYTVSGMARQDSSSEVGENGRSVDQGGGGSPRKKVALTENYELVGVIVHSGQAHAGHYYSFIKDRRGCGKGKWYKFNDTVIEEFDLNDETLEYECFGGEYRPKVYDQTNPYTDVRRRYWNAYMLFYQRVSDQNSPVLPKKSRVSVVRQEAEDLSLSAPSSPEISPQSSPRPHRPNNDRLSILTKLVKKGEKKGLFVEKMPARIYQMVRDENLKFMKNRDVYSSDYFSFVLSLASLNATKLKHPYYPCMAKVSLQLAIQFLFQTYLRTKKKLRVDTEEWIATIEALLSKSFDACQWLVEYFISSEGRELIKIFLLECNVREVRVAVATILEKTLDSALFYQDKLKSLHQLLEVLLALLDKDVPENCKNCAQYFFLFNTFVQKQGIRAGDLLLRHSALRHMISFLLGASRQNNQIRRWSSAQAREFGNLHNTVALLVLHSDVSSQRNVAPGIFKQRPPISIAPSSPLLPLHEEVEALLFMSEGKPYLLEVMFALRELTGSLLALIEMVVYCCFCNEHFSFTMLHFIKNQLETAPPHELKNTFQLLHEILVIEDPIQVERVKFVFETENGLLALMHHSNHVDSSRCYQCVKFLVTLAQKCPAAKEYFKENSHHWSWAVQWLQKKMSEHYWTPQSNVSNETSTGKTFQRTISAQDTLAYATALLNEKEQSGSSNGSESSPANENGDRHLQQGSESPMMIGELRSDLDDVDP
# Summary of the method: as §1
# USP25 = target: T2, USP25 (UniProt Q9UHP3)
# T2 sequence (whole entry): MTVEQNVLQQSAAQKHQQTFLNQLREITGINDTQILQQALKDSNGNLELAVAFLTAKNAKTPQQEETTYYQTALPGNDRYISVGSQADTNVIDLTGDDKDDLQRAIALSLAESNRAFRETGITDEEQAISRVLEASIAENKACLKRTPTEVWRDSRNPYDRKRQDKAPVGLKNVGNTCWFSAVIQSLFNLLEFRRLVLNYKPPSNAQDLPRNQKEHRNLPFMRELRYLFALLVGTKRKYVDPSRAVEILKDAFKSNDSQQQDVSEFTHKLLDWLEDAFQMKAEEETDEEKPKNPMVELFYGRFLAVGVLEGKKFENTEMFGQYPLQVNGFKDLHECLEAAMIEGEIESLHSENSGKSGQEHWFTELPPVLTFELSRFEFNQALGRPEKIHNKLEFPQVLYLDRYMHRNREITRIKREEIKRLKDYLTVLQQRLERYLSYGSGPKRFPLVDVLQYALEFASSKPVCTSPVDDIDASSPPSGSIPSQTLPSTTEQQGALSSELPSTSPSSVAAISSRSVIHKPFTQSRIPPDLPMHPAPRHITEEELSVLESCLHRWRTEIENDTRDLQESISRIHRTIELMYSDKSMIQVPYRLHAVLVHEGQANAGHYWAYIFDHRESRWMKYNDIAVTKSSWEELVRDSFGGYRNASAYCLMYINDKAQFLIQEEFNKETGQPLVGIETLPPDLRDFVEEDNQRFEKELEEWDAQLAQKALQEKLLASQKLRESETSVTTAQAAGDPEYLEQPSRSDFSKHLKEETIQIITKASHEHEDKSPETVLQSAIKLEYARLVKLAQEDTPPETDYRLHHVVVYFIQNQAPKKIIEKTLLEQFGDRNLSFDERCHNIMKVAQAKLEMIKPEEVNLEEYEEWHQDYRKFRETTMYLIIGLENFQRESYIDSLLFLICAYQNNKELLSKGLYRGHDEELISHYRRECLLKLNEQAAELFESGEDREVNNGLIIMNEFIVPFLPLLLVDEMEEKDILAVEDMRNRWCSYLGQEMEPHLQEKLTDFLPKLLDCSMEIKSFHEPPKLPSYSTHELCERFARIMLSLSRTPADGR
# Summary of the method: as §1
# USP28 = target: T3, USP28 (UniProt Q96RU2)
# T3 sequence (whole entry): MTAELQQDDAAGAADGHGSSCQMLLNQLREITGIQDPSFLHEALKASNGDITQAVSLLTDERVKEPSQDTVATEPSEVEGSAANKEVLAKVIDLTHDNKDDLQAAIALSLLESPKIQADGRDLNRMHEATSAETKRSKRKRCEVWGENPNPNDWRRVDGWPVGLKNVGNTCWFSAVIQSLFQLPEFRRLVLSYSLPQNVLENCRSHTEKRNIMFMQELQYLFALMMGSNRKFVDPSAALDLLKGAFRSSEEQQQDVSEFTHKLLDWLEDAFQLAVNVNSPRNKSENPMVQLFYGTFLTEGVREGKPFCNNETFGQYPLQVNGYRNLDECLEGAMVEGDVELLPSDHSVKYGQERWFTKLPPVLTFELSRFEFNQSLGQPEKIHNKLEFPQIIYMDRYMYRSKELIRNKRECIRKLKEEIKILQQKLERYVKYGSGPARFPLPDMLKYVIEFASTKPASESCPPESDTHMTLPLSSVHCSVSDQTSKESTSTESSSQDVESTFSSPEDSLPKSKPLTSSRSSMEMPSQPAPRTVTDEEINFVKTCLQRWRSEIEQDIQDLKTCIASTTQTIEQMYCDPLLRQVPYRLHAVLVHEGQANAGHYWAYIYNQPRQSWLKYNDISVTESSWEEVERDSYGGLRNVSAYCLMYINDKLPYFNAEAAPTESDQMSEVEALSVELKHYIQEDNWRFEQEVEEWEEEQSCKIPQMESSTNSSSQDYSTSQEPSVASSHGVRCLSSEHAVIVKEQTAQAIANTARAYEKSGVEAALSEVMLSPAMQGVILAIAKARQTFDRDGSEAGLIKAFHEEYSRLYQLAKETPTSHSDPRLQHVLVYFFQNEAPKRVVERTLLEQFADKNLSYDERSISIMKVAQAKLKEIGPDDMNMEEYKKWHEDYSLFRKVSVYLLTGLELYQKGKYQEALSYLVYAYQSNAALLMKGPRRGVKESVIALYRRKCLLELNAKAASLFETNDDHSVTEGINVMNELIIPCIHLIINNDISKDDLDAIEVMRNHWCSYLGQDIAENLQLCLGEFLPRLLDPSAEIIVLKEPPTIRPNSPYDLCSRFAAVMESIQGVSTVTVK
# Summary of the method: as §1
compound,measurement,setting,value
Cl.O=C(CCl)N1CCC(n2nc3ccccc3n2)CC1,log2 ratio of Biotin-Ahx-Ub-VS probe labelling,USP19,-0.666
same,log2 ratio of Biotin-Ahx-Ub-VS probe labelling,USP24,-1.08 (active)
same,log2 ratio of Biotin-Ahx-Ub-VS probe labelling,USP25,-0.61
same,log2 ratio of Biotin-Ahx-Ub-VS probe labelling,USP28,-0.611
